Screening data as filed in PubChem BioAssay.
In the library only some 1.1% were active in any assay of this set; here they are far more common.
MEP2-GFP yeast = modulators of MEP2-GFP levels in yeast, primary screen, S. cerevisiae, multiplex flow cytometry, MLPCN library; S. cerevisiae MEP2-GFP strain, 3 h; 100% = DMSO control level; GFP response vs DMSO, % at 10 µM; 330,000 compounds, 0.51% hits; AID 2016, 2009;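 active = GFP response versus DMSO above a set limit, roughly screen mean plus 3 SD, cut at about 180% in these data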;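 also: median GFP fluorescence of the barcode-gated MEP2-GFP cells per well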
RPL19A-GFP yeast = RPL19A-GFP expression modulators in yeast, primary screen, cell-based, S. cerevisiae, multiplex flow cytometry, MLPCN; S. cerevisiae RPL19A-GFP strain, 3 h; active compounds read low; percent response vs DMSO, % at 10 µM; 330,000 compounds, 0.3% hits;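 active = percent response vs DMSO below 50%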;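 also: median channel GFP fluorescence of the barcoded RPL19A-GFP strain; lower means less RPL19A-GFP as with rapamycin TOR inhibition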
CIT2-GFP yeast = modulators of CIT2-GFP expression in yeast, primary screen, S. cerevisiae, GFP fusion, multiplex flow cytometry, MLPCN library; S. cerevisiae CIT2-GFP strain, 3 h; 100 means same as DMSO wells; 320,000 compounds, 0.065% hits; GFP response vs DMSO, % at 10 µM; AID 2029, 2009;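 active = GFP response relative to DMSO above a set limit, near the screen mean plus 3 SD, cut at about 150% in these data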;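 also: ratio of well median GFP fluorescence to mean of DMSO wells on the plate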
VLA-4 inh = inhibition in human VLA-4 binding assay, primary screen, VLA-4 allosteric modulator project, MLPCN library, flow cytometry, VLA-4 expressing cells | Integrin alpha-4 (Homo sapiens), P13612 | ligand binding flow cytometry | inhibition, % (about 7 µM as worked out from the volumes in the protocol) | 330,000 compounds, 0.2% hits; in the data active = inhibition above about 50%
Target sequence (P13612 whole entry, looked up): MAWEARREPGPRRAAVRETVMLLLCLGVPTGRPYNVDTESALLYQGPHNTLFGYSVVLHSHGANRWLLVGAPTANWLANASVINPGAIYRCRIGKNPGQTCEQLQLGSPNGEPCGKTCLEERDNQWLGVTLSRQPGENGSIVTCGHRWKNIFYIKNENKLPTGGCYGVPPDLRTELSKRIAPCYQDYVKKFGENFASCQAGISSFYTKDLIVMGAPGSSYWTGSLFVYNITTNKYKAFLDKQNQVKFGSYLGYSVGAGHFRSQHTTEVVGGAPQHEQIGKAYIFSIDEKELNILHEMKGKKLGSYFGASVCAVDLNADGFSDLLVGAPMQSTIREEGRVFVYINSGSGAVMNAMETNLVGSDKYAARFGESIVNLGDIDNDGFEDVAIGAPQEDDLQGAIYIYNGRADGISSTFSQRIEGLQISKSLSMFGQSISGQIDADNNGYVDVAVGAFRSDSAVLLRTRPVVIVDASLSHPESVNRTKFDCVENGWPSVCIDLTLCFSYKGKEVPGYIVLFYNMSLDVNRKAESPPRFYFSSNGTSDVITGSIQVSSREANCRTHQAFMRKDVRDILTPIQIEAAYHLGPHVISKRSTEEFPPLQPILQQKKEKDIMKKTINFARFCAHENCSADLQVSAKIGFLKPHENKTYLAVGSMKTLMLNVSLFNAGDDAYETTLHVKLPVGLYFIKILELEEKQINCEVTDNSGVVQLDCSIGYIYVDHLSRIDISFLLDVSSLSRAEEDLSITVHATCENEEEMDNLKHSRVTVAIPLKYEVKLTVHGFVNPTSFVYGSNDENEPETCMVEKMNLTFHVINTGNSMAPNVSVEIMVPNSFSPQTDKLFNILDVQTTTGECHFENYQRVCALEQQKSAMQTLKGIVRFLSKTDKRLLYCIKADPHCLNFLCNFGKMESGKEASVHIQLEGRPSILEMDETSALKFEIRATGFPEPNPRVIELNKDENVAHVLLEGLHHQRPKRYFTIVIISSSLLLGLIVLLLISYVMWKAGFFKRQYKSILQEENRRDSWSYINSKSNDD
AGP1 TOR yeast = modulators of AGP1-GFP expression in yeast TOR pathway, primary screen, cell-based, multiplex flow cytometry, S. cerevisiae, MLPCN library | GFP response vs DMSO, % at 10 µM | 320,000 compounds, 0.02% hits | AID 2066, 2009 | 3 h; GFP as percent of DMSO wells;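 active = GFP response relative to DMSO above a set limit, near screen average plus 3 SD, cut at about 150% in these data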;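 also: median GFP channel fluorescence of the gated AGP1 strain per well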
LAP4 TOR yeast = modulators of LAP4-GFP expression in yeast, primary screen, S. cerevisiae, multiplex flow cytometry, MLPCN library; 320,000 compounds, 0.34% hits; GFP response vs DMSO, % at 10 µM; AID 2023, 2009; 3 h; median GFP as percent of DMSO wells;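 active = GFP response vs DMSO above a set limit, about the screen mean plus 3 SD, cut at about 150% in these data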
LAP4-GFP pick2 = LAP4-GFP expression modulators in yeast, confirmation, cell-based, second cherry pick, flow cytometry | shares compounds with LAP4 TOR yeast | S. cerevisiae LAP4-GFP strain, 3 h | GFP response vs DMSO, % at 10 µM | 590 compounds, 20% hits;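 active = GFP signal as percent of the solvent control above about 150%, meaning raised reporter expression, limit read from the data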
MEP2 cherry2 = modulators of MEP2-GFP levels in yeast, confirmation, S. cerevisiae, flow cytometry GFP, second cherry picks | shares compounds with LAP4 TOR yeast | S. cerevisiae MEP2-GFP strain, 3 h | GFP response vs DMSO, % at 10 µM | 590 compounds, 10% hits | AID 2622, 2010;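 active = GFP signal above 150% of the solvent control wells, that is a rise of more than half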;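 also: median channel GFP fluorescence of all gated yeast cells per well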
RPL19A GFP CP2 = RPL19A-GFP modulators in TOR pathway yeast, confirmation, cell-based, S. cerevisiae, flow cytometry, second cherry pick; S. cerevisiae RPL19A-GFP strain, 3 h; active compounds read low; 100% means same as DMSO wells; GFP response vs DMSO, % at 10 µM; 590 compounds, 3% hits; shares compounds with LAP4 TOR yeast;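 active = under 65% GFP response relative to DMSO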;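 also: median GFP channel fluorescence per well over the all cells gate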
CIT2 GFP CP2 = modulators of CIT2-GFP expression in yeast, confirmation, flow cytometry, second cherry pick, single plex | shares compounds with LAP4 TOR yeast | S. cerevisiae CIT2-GFP strain, 3 h; DMSO control wells read 100% | GFP response vs DMSO, % at 10 µM | 590 compounds, 8% hits;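 active = GFP response vs DMSO above about 150%, limit read from the data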;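 also: median green fluorescence per well over all gated yeast cells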
AGP1 GFP CP2 = AGP1-GFP expression modulators, hit retest, confirmation, cell-based, flow cytometry, S. cerevisiae, cherry pick set 2. shares compounds with LAP4 TOR yeast. S. cerevisiae AGP1-GFP strain, 3 h. percent response vs DMSO, % at 10 µM. 590 tested, under 10 active. AID 2643, 2010;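 active = over 150 percent of DMSO response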;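 also: median GFP channel fluorescence over all cells without mother daughter split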
s288c autofluor = compound autofluorescence in yeast s288c, dose response, artefact control for yeast TOR pathway GFP screen, s288c strain. shares compounds with LAP4 TOR yeast. S. cerevisiae s288c, 520 nm autofluorescence, flow cytometry, 3 h; active compounds read high; zero means same as solvent-only cells. fluorescence change (kMESF span) at 33 µM. 610 tested, under 10 active. AID 2757, 2010;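 active = fluorescence span over the dose series, or activity score, above about 33, limit read from the data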
s288c autofl DR = autofluorescence of compounds in yeast s288c, dose response, artefact control for yeast TOR pathway GFP screen, primary hits, KU SAR, s288c parental. shares compounds with LAP4 TOR yeast. 110 tested, under 10 active. fluorescence change (span) at 33 µM. AID 488829, 2010. S. cerevisiae s288c parental, compound autofluorescence, flow cytometry, 3 h;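 active = fluorescence change span, or the activity score built from it, above 25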
TORC1 bypass gr = wild-type yeast growth inhibition sparing TORC1 bypass cells, mechanism study for yeast TOR pathway GFP screen, BY4741 wild type, TORC1 bypass strain. shares compounds with LAP4 TOR yeast. S. cerevisiae BY4741 spot growth rating, 48-72 h; active compounds read low. growth rating (0-3) at 30 µM. 120 tested, under 10 active. AID 504456, 2011;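 active = growth rating at most 1 for wild type yeast while the TORC1 bypass strain still grows fully, rated 3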
A number is an active result; - = inactive; . = not tested or not shown.

SMILES | MEP2-GFP yeast | RPL19A-GFP yeast | CIT2-GFP yeast | VLA-4 inh | AGP1 TOR yeast | LAP4 TOR yeast | s288c autofluor | others
CN(C)/C=C/C(=O)c1cnc(-c2ccc(Cl)cc2)s1 | - | - | - | - | - | - | .
Cc1cccc(N2C(=O)C(Cl)=C(Nc3c(C)n(C)n(-c4ccccc4)c3=O)C2=O)c1C | - | - | - | - | - | - | -
CCCCc1ccc(/C=C2/C(=O)ON=C2c2ccccc2)s1 | - | - | - | - | - | - | - | LAP4-GFP pick2=-;MEP2 cherry2=-;RPL19A GFP CP2=-;CIT2 GFP CP2=-;AGP1 GFP CP2=-
COc1ccc(N2C(=O)C(Cl)=C(Oc3cccc(OC)c3)C2=O)cc1 | - | - | - | - | - | 198 | -
Cc1cnc(CN(C)C(=O)CC2C(=O)NCCN2CCCc2ccccc2)[nH]1 (configuration not stated) | - | - | - | - | - | - | .
Cc1ccc(N2C(=O)C(Cl)=C(Nc3c(C)n(C)n(-c4ccccc4)c3=O)C2=O)cc1 | - | - | - | - | - | - | -
O=C1C=C(c2ccccc2)C(=O)N1Nc1ccccc1 | - | 48 | - | - | - | - | -
O=S(=O)(Nc1ccon1)c1ccc(F)c(F)c1 | - | - | - | - | - | - | .
COCCNC(=O)c1c(N)n(-c2ccccc2)c2nc3ccccc3nc12 | - | - | - | - | - | - | .
O=[N+]([O-])c1ccc(O)c(/C=N/Nc2ccccn2)c1 | - | - | - | - | - | 237 | - | LAP4-GFP pick2=284;MEP2 cherry2=180;RPL19A GFP CP2=-;CIT2 GFP CP2=-;AGP1 GFP CP2=-
O=C(c1cccc(Cl)c1)N1CCC(N2CCC(C(=O)N3CCCC3)CC2)CC1 | - | - | - | - | - | - | .
N=C1/C(=C\c2coc3ccccc3c2=O)C(=O)N=C2SC(c3ccncc3)=NN12 | - | - | - | - | - | - | - | LAP4-GFP pick2=-;MEP2 cherry2=-;RPL19A GFP CP2=-;CIT2 GFP CP2=163;AGP1 GFP CP2=-
Clc1cc(Cl)cc(Nc2cc(Oc3cccc(Cl)c3)nc(NCc3ccccc3)n2)c1 | . | . | . | . | . | . | . | s288c autofl DR=-;TORC1 bypass gr=-
CCCC1(CCC)NC(=O)N(CC(=O)Nc2ccc3c(c2)OCCO3)C1=O | - | - | - | - | - | - | .
Oc1c(C(Nc2nc3ccccc3s2)c2ccco2)ccc2cccnc12 (configuration not stated) | - | - | - | - | - | 203 | -
CC(=O)[C@]1(O)Cc2c(O)c3c(c(O)c2[C@@H](O[C@H]2C[C@H](N)[C@H](O)[C@H](C)O2)C1)C(=O)c1ccccc1C3=O | - | - | - | - | - | 152 | - | LAP4-GFP pick2=151;MEP2 cherry2=153;RPL19A GFP CP2=-;CIT2 GFP CP2=-;AGP1 GFP CP2=-
COc1ccc(N2CCN(CCC(=O)c3ccc4ccccc4c3)CC2)cc1 | - | - | - | - | - | - | .
CSCCC(NC(=O)c1ccc([N+](=O)[O-])cc1Cl)C(=O)OC(C)C(=O)NCc1ccco1 (configuration not stated) | - | - | - | - | - | - | .
COc1ccc(S(=O)(=O)Nc2c(C)cccc2C)cc1-n1cnnn1 | - | - | - | - | - | - | .
O=C(Oc1ccnc2cc(Cl)ccc12)N1CCCCCC1 | 422 | - | - | - | 185 | - | - | s288c autofl DR=-;TORC1 bypass gr=-
Cc1ccccc1OCCOC(=O)c1ccc(S(=O)(=O)N2CCCC2)cc1 | - | - | 158 | - | - | - | - | LAP4-GFP pick2=-;MEP2 cherry2=-;RPL19A GFP CP2=-;CIT2 GFP CP2=-;AGP1 GFP CP2=-
O=C(NC1CCCCC1)c1c(O)nc2sccn2c1=O | - | - | - | - | - | - | .
COc1cc(Cl)c(C)cc1NC(=O)CN1CCN(C(=O)C2CC2)CC1 | - | - | - | - | - | - | .
Cc1ccc(C(=O)N2CCN(c3cccc(C)c3C)CC2)cc1S(=O)(=O)N1CCOCC1 | - | - | - | - | - | - | .
CCOC(=O)C(CC)n1cnc2c(nnn2-c2cccc(OC)c2)c1=O (configuration not stated) | - | - | - | - | - | - | .
SMILES | MEP2-GFP yeast | RPL19A-GFP yeast | CIT2-GFP yeast | VLA-4 inh | AGP1 TOR yeast | LAP4 TOR yeast | s288c autofluor | others
CCOC(=O)Cc1csc(NC(=O)CSc2nnc(-c3ccc(OC)cc3)n2C)n1 | - | - | - | - | - | - | .
Cc1c(C(=O)Nc2nc(-c3ccccn3)cs2)oc2ccccc12 | - | - | - | - | - | 220 | - | LAP4-GFP pick2=187;MEP2 cherry2=-;RPL19A GFP CP2=-;CIT2 GFP CP2=-;AGP1 GFP CP2=-;s288c autofl DR=-;TORC1 bypass gr=-
Cc1ccc(OCCSc2nc3ncnc(N)c3[nH]2)cc1 | - | - | - | - | - | - | .
N#C/C(=C\c1cc(Br)ccc1F)C(=O)NC1CC1 | - | - | - | - | - | 156 | - | LAP4-GFP pick2=156;MEP2 cherry2=-;RPL19A GFP CP2=-;CIT2 GFP CP2=-;AGP1 GFP CP2=-
COc1cccc(-n2c(Cc3cc(=O)[nH]c(=O)[nH]3)nnc2SCC(=O)NC2CCCCC2)c1 | - | - | - | - | - | - | .
CC1CCCC(C)N1CCCNC(=O)c1csc2c1CCCCC2 (configuration not stated) | - | - | - | - | - | - | .
CC(=O)NS(=O)(=O)c1ccc(NC(=O)c2ccc(S(=O)(=O)N3CCCC3)cc2)cc1 | - | - | - | - | - | - | .
O=C(CCS(=O)(=O)c1ccc2c(c1)NC(=O)CS2)NCCc1ccccc1 | - | - | - | - | - | 159 | . | LAP4-GFP pick2=-;MEP2 cherry2=-;RPL19A GFP CP2=-;CIT2 GFP CP2=-;AGP1 GFP CP2=-
COc1ccc(C)cc1NC(=O)CSc1nnc2ccc(-c3ccncc3)nn12 | - | - | - | - | - | - | .
